Only some compounds are listed: those with a hit (about 7.1% of all), similar ones and a draw of the others.
MARV entry inh: qHTS for Inhibitors of binding or entry into cells for Marburg Virus; Marburg virus pseudotype entry/binding inhibition, cell-based; Potency, µM (doses to about 49.2 µM), for inactives: at the top dose activity change, negative = inhibition, usual class: inhibitors; actives 6.5% (n = 18,000); AID 720532, 2013
LASV entry inh: qHTS for Inhibitors of binding or entry into cells for Lassa Virus | Lassa virus pseudotyped entry inhibition, cell-based qHTS | Potency, µM (doses to about 49.2 µM), without a hit: at the highest dose activity change, negative = inhibition, hits mostly inhibitors | actives 4.1% (n = 18,000)
The depositor's hits bear a star; ? = inconclusive; . = no result given; ! = repeats disagree; [ ] = another dose, or the depositor's remark. The call rests on the fitted dose curve; tested in HEK293 cells. On the % scale 0 is the no-effect control and ±100 the full control effect; potency means the concentration at half of the fitted maximal effect.

SMILES	MARV entry inh	LASV entry inh
COc1cccc(-c2cc(=O)c3cc(NC(=O)c4ccc(Cl)cc4)ccc3[nH]2)c1	?	1%
CCOC(=O)C1(c2ccccc2)CCN(CCC(C#N)(c2ccccc2)c2ccccc2)CC1	2.5µM*	7.9µM*
CC1=CC[C@@H](COc2ccccc2)O[C@@]2(C1)C(=O)Nc1ccccc12	21%[8.59 µM]	32%[8.59 µM]
O=C1C(Cl)=C(NCCN2CCOCC2)C(=O)c2ncccc21	13µM*	11µM*
Cc1cc(I)ccc1Nc1c(C(=O)NOCC2CC2)cc(F)c(F)c1F	11µM*	?
CCN(CC)Cc1ccc(Nc2ccnc3cc(Cl)ccc23)cc1O	1.8µM*	?
CCC1CN2CCC1CC2C(O)c1ccnc2ccc(OC)cc12 (configuration not stated)	20µM*	?
Oc1cccc(O)c1O	?	-8%
O=C(O)Cc1ccc(CCNS(=O)(=O)c2ccc(Cl)cc2)cc1	9%	4%
C[C@]12O[C@@H]1[C@@H](O)C(Br)=C(CO)[C@@H]2O	52%[8.59 µM]	3%[8.59 µM]
Cc1cccc(CN2CCN(C(c3ccccc3)c3ccc(Cl)cc3)CC2)c1 (configuration not stated)	7.1µM*	?
COc1cccc(Nc2nccc(-c3cnn4ncccc34)n2)c1	0.32µM*	?
CC12C=C(C=CCCc3ccco3)C(C)(C1)[C@H](CCc1ccco1)CC2=O (some centres not stated)	29%[8.59 µM]	-24%[8.59 µM]
COC(=O)N[C@@H](C=Cc1ccccc1)C[N+](=O)[O-]	7%[8.59 µM]	-19%[8.59 µM]
C[C@@H](Cc1ccccc1)Nc1ncnc2c1ncn2[C@@H]1O[C@H](CO)[C@@H](O)[C@H]1O	48%	3%
O=C1C=C2C(=CCOC2O)O1 (configuration not stated)	1.1µM*	3.2µM*
COC[C@H]1O[C@H](c2ccccc2)C=C[C@H]1OCC=C(C)C	42%[8.59 µM]	17%[8.59 µM]
Cc1c(C(=O)NCCc2ccccn2)cnn1-c1nccc(-c2cccs2)n1	9%	2%
C[C@H]1[C@H]2Cc3ccc(O)cc3[C@]1(C)CCN2CCc1ccccc1	18µM*	32µM*
COC(=O)[C@H]1C(OC)[C@@H](OC(=O)c2cc(OC)c(OC)c(OC)c2)C[C@@H]2CN3CCc4c([nH]c5cc(OC)ccc45)[C@H]3C[C@H]21 (some centres not stated)	-6%	1%
COc1cc2c(cc1OC)[C@@H]1O[C@](c3ccsc3)(C2)Oc2cc(-c3ccccc3)oc(=O)c21	?	17%[8.59 µM]
COC(=O)[C@H]1[C@H]2C[C@@H]3c4[nH]c5ccccc5c4CCN3C[C@H]2C[C@@H](OC(=O)c2cc(OC)c(OC)c(OC)c2)[C@@H]1OC	?	3.5µM*
CC(=O)OC1C[C@@]2(C)C(c3ccoc3)OC(=O)C3O[C@@]32[C@]2(C)C(OC(C)=O)CC3C(C)(C)C(OC(C)=O)CC(OC(C)=O)[C@@]3(C)C12 (some centres not stated)	2%	7%
CCCCCCN1C[C@H](n2cc(C3CC3)nn2)[C@@H](O)C[C@H]1c1ccc(OC)cc1	-20%	.
CC(C)=CCN1C(=O)[C@]2(O[C@H](COc3ccccc3)CC3=CCCC32)c2c(Br)cccc21 (some centres not stated)	-17%[8.59 µM]	-9%[8.59 µM]
SMILES	MARV entry inh	LASV entry inh
C[C@]12CC[C@@H]3c4ccc(O)cc4C[C@@H](CCCCCCCCCS(=O)CCCC(F)(F)C(F)(F)F)[C@H]3[C@@H]1CC[C@@H]2O (some centres not stated)	-14%	6.3µM*
C[C@@]12CCC=C[C@H]1[C@H](c1ccccc1Br)N(Cc1ccccc1)C2=O	20µM*	-26%
O=c1n(-c2ccccc2)c(=O)n2n1CC[C@@H]1C(=NOC[C@@H](O)COCc3ccco3)[C@H]3O[C@H]3[C@@H](O)[C@H]12	-23%[8.59 µM]	-5%[8.59 µM]
CC1=CC[C@@H](C)O[C@@]2(C1)C(=O)N(Cc1ccc(F)cc1)c1ccccc12	41%[8.59 µM]	-9%[8.59 µM]
CC1OC(O[C@@H]2C(O)CC(O[C@@H]3C(O)C[C@@H](OC4CC[C@]5(C)[C@H](CC[C@H]6[C@@H]5CC[C@]5(C)C(C7=CC(=O)OC7)C(O)C[C@@]65O)C4)OC3C)OC2C)CC(O)C1O (some centres not stated)	0.63µM*	5µM*
CCCC[C@]12Cc3ccccc3[C@H](O1)c1c(cc(-c3ccccc3)oc1=O)O2	?	-20%[8.59 µM]
C[N+]1(C)CCC(OC(=O)C(O)(c2ccccc2)C2CCCC2)C1 (configuration not stated)	8%	?
C=CCN1C(=O)[C@]2(OCCC=C[C@H]2C)c2c(Br)cccc21	54%[8.59 µM]	-1%[8.59 µM]
COc1cc2c(cc1OC)C(=O)C(CC1CCN(Cc3ccccc3)CC1)C2 (configuration not stated)	?	-17%
COCC=CC1=CC2=CC(=O)C(C)(OC(=O)c3cnc4ccccc4n3)C(=O)C2=CN1CC1CC1 (configuration not stated)	58%[8.59 µM]	13%[8.59 µM]
C[C@@]12C(=O)OC(=O)[C@@]1(C)[C@@H]1CC[C@@H]2O1	4%	-13%
C=C(CCN1C=C(C(=O)OCC)C(c2ccccc2)NC1=O)c1ccc(Cl)cc1 (configuration not stated)	14%[8.59 µM]	-4%[8.59 µM]
O=[N+]([O-])c1ccc(F)c([N+](=O)[O-])c1	-4%	-16%
O=S1(=O)N[C@H](Cc2ccccc2)COc2cc(NCCO)ccc21	20%	16%
O=C(O)c1ccccc1[O-].O=C(O)c1ccccc1[O-].[Zn+2]	6%	-15%
O=C(OC1Cc2c(O)cc(O)cc2OC1c1cc(O)c(=O)c2c(O)c(O)cc(C3Oc4cc(O)cc(O)c4CC3OC(=O)c3cc(O)c(O)c(O)c3)c2c1)c1cc(O)c(O)c(O)c1 (configuration not stated)	1.3µM*	-16%
CN1CCN(Cc2ccc(-c3cc4ncnc(Nc5ccc(OCc6cccc(F)c6)c(Cl)c5)c4s3)o2)CC1	10µM*	?
C[C@H]1O[C@@H](O[C@H]2[C@@H](O)C[C@H](O[C@H]3[C@@H](O)C[C@H](O[C@H]4CC[C@@]5(C)[C@H](CC[C@@H]6[C@@H]5CC[C@]5(C)[C@@H](C7=CC(=O)OC7)CC[C@]65O)C4)O[C@@H]3C)O[C@@H]2C)C[C@H](O)[C@@H]1O	0.089µM*	?
Cc1ccc(O[C@@H]2[C@H](O)CO[C@H]2C=CC#Cc2ccc(C(C)(C)C)cc2)cc1	-35%[8.59 µM]	.
COc1ccc(C(OCCN2CCC[C@H](C(=O)O)C2)(c2ccc(OC)cc2)c2ccc(OC)cc2)cc1	-25%	4.5µM*
CCCCCCCC/C=C\CCCCCCCC(=O)NC(C)C(=O)O (configuration not stated)	2%	6%
C=CCOc1ccccc1OCC(O)CNC(C)C (configuration not stated)	11%[17.8 µM]	-2%[17.8 µM]
C=CCc1ccc(O)c(-c2cc(CC=C)ccc2O)c1	9%	-14%
CCCC[C@]12Cc3cc(OC)c(OC)cc3[C@H](O1)c1c(cc(-c3ccccc3)oc1=O)O2	-25%[8.59 µM]	3%[8.59 µM]
COc1ccc2c(c1)[nH]c1c(C)nccc12	22µM*	4%
SMILES	MARV entry inh	LASV entry inh
C=CC[C@@](C(C)=O)(C(=O)OC)[C@@H](NC(=O)OC(C)(C)C)c1ccccc1	30%[8.59 µM]	12%[8.59 µM]
COC(=O)C1=C(C(=O)OC)[C@@H]2N(C)c3ccccc3[C@@]23CCC(=O)N(Cc2ccc4c(c2)OCO4)C3=N1	?	4%[8.59 µM]
Cc1nn(C)c(Cl)c1CN1CCOc2ccc(CN3CCC(Oc4cccnc4)CC3)cc2C1	?	-4%
COc1ccc2[nH]cc(CCNc3ncncc3-c3ccccc3CN(C)C)c2c1	?	-14%
CCOC(=O)NN=C1C[C@@H](O)[C@@H](O)[C@@H]2[C@H]3C(=O)N(c4cccc(Oc5ccccc5)c4)C(=O)[C@@H]3CC[C@@H]12	37%[8.59 µM]	-10%[8.59 µM]
CSc1ccc2c(c1)N(CC[C@H]1CCCCN1C)c1ccccc1S2	7.9µM*	?
CCCCCCCCCCCCC(=O)N1CCCC[C@H]1CNC(=O)[C@@H](N)CCCCN	28µM*	-28%

Screening results (PubChem)
